Laboratory results: PubChem BioAssay AID651920 (Broad Institute, 2012)
Results with a measured potency or affinity are listed apart. Active and inactive are the calls of the source.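 Rule for the calls: active = compounds lowering viability with a fitted half-maximal potency at or below twice the top tested dose; inconclusive = flat fit showing 30 to 70% loss, or poor fit; inactive = the rest.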

experiment: melanocyte viability loss, MITF-dependent cells, cell-based, plate reader, dry powder, cytotoxicity control, dose response (AID 651920); details: primary human melanocytes viability, ATP luminescence, 24 h; series mostly up to 35 µM; activity change, negative = viability loss: at the top concentration

Compound	activity change, negative = viability loss
NC1=C(NS(=O)(=O)c2ccccc2)C(=O)c2ccccc2C1=O	8.49% (inactive)
CC(C)N1CCN(C2=C(Nc3ccc(F)cc3F)C(=O)c3ccccc3C2=O)CC1	-11.3% (inactive)
O=C1C(Nc2ccc(Cl)cc2)=C(N2CCCC2)C(=O)c2ccccc21	-6.05% (inactive)
NC1=C(NS(=O)(=O)c2ccc(Br)s2)C(=O)c2ccccc2C1=O	6.49% (inactive)
CN1CCN(C2=C(Nc3ccc(F)cc3F)C(=O)c3ccccc3C2=O)CC1	3.7% (inactive)
CC(C)N1CCN(C2=C(Nc3ccc(F)cc3)C(=O)c3ccccc3C2=O)CC1	4.05% (inactive)
O=C1C(Nc2ccc(Br)cc2)=C(N2CCCCC2)C(=O)c2ccccc21	4.72% (inactive)
NC1=C(NS(=O)(=O)c2cccs2)C(=O)c2ccccc2C1=O	8.73% (inactive)
CCN1CCN(C2=C(Nc3ccc(F)cc3F)C(=O)c3ccccc3C2=O)CC1	12% (inactive)
NC1=C(NS(=O)(=O)c2ccc(Br)cc2)C(=O)c2ccccc2C1=O	0.856% (inactive)
Cc1ccc(NC2=CC(=O)c3ccccc3C2=O)cc1	3.64% (inactive)
O=C1C=C(Nc2ccccc2)C(=O)c2ccccc21	6.12% (inactive)
O=C1C(Nc2cccc(Cl)c2)=C(N2CCCC2)C(=O)c2ccccc21	-2.73% (inactive)
O=C1C(Nc2ccc(F)cc2)=C(N2CCCCC2)C(=O)c2ccccc21	-0.278% (inactive)
